“And” between values parts separate entries of the source, which are not always exact repeats. Equal values may be shown once. Records with an inconclusive call do not appear. The source made the active and inactive calls. Unless noted, the call rests on the fitted dose curve; in most records, active means well fitted curve in the direction sought with a large enough effect; inconclusive means small, poorly fitted or top-dose-only effect, or another doubt; inactive means no such curve, though single readings can be large; an effect the other way counts as inactive or inconclusive.
Experiments:
[1] = AP1 Signaling Pathway (AID 357; active means well fitted curve in either direction with a large enough effect, not every such curve was filed as active;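 further: ME-180 reporter cells stimulated with EGF at its EC50 level; on the % scale 0 is the no-effect control and ±100 the full control effect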); conditions: ME-180 AP-1-bla reporter, EGF-induced, beta-lactamase ratio, 5 h; at 7.69 µM (top of the series) unless noted
Outline: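 First, ME-180 AP-1-bla cells were cultured overnight at 37 °C in low-serum Opti-MEM. Next, titrated compounds with EC50 EGF were incubated 5 hours. Finally, CCF4 was added for 2.5 hours and the 460/530 nm ratio recorded.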

[2] = molecular target: Cytochrome P450 1A2 (Homo sapiens) (UniProt P05177); assay: p450-cyp1a2 (AID 410; calls by dose curve; further: potency means the concentration at half of the fitted maximal effect;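 on activity change, negative = inhibition: -100% = full effect of reference inhibitor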)
Outline: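 Luminescent demethylation readout: Luciferin-ME (100uM, equal to Km) turned over by 20nM CYP1A2 for 60 min at room temperature after NADPH regeneration addition, following 10 min compound preincubation. Normalization used 57 uM furafylline as full inhibition.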

[3] = NFAT Signaling Pathway (AID 444; active means well fitted curve in either direction with a large enough effect, not every such curve was filed as active;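 further: carbachol stimulus at about its EC50 of 1 µM final; on the % scale 0 is the no-effect control and ±100 the full control effect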); conditions: Jurkat NFAT-bla M1, carbachol, beta-lactamase ratio, 5 h; at 7.69 µM (top of the series) unless noted
Outline: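 Jurkat cells with NFAT-driven β-lactamase reporter and co-expressed M1 receptor, stimulated with carbachol (final 1 uM, ~EC50), compound titration, 5 h at 37 °C. CCF4 loaded 1 h at RT; 460/530 nm ratio gave %activity and AC50.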

[4] = Stat Signaling Pathway (AID 446; active means well fitted curve in either direction with a large enough effect, not every such curve was filed as active;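 further: ME-180 cervical cancer cells given 40 pM IL-6 alongside compound; SIE-controlled beta-lactamase reporter measured as 460/530 nm FRET emission ratio; on the % scale 0 is the no-effect control and ±100 the full control effect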); conditions: ME-180 (cervical carcinoma) SIE beta-lactamase reporter, IL-6 stimulated, 5 h; at 7.69 µM (top of the series) unless noted
Outline: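 Normalization used AC90 stimulation (300 pM IL-6) and AC90 inhibition (125 nM pan-JAK inhibitor at 40 pM IL-6). The underlying signal is SIE-driven beta-lactamase in ME-180 cells after 5 h IL-6 exposure with compound.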

[5] = molecular target: Glucocorticoid receptor (Homo sapiens) (UniProt P04150); assay: GR-GFP Redistribution (AID 450;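 active means compounds whose dose series gives a full or clear partial fitted curve of increased nuclear translocation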; further: potency means the concentration at half of the fitted maximal effect); conditions: U2OS GR-GFP nuclear translocation, laser cytometry, 2 h
[6] = molecular target: Glucocorticoid receptor (Homo sapiens) (UniProt P04150); assay: GR-EFC Redistribution (AID 451; calls by dose curve; further: potency means the concentration at half of the fitted maximal effect); conditions: CHO-K1 GR-EFC translocation, beta-gal luminescence, 2 h
Outline: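 CHO-K1 cells expressing nuclear EA and GR-ED fragments of b-gal; compounds titrated up to 46 uM final, 2 h at 37 C. GR nuclear translocation read as complemented b-gal luminescence after 1 h RT detection.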

[7] = molecular target: Mitogen-activated protein kinase 10 (Mus musculus) (UniProt Q61831); assay: JNK3 AlphaScreen Assay (AID 530; active means well fitted curve in either direction with a large enough effect, not every such curve was filed as active;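 further: kinase came from lysate of stimulated human HepG2 cells; signal reports phosphorylation of biotinylated GST-cJun 1-79 at Ser73 with 10 µM ATP; on the % scale 0 is the no-effect control and ±100 the full control effect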)
Outline: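 Activity was read by AlphaScreen after JNK3-containing HepG2 lysate (cytokine pre-activated) phosphorylated biotinylated GST-cJun with 10 uM ATP at room temperature. Phospho-Ser73 cJun antibody with Protein-A acceptor beads provided detection.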

[8] = molecular target: 3',5'-cyclic-AMP phosphodiesterase 4B (Homo sapiens) (UniProt Q07343); assay: qHTS Assay for Inhibitors of PDE-IV (AID 607; active means well fitted activation curve with a large enough effect in the main read-out, with a control signal flat, not every such curve was filed as active; further: % of control where 0% means no effect)
Outline: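 HEK293 ACTOne cells with CNG channel (1000/well), endogenous PDE4; membrane potential dye, compounds up to 22.9 uM final. Fluorescence Ex 535/Em 590; RO 20-1724 (100 uM final) as reference.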

[9] = molecular target: Guanine nucleotide-binding protein G(i) subunit alpha-1 (Homo sapiens) (UniProt P63096); assay: qHTS Assay for Inhibitors of RGS12 GoLoco Motif Activity (Green Fluorophore) (AID 879);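 further: 0% = labeled peptide with Gαi1 and full inhibition = labeled peptide alone without protein; negative values mean loss of peptide binding seen as reduced polarization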
Outline: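 A drop in FITC polarization marked displacement of the FITC-tagged RGS12 GoLoco peptide (10 nM) from Gαi1 (50 nM). Compounds were incubated 10 min at room temperature in Tris pH 7.5 buffer containing 150 mM NaCl, 0.1 mM GDP and 0.05% NP40; unlabeled peptide titration served as control.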

[10] = molecular target: Cytochrome P450 3A4 (Homo sapiens) (UniProt P08684); assay: qHTS Assay for Activators of Cytochrome P450 3A4 (AID 885); further: nearly all actives have a fitted effect of over 65% in size
Outline: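 Human CYP3A4 dealkylates Luciferin-PPXE to luciferin, which luciferase detection converts to light. Substrate was at its KM (25uM), buffer 200mM KPO4, reaction 60 min at RT.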

[11] = molecular target: Cytochrome P450 2D6 (Homo sapiens) (UniProt P10635); assay: qHTS Assay for Inhibitors and Substrates of Cytochrome P450 2D6 (AID 891); further: potency means the concentration at half of the fitted maximal effect; nearly all actives have a fitted effect of over 60% in size
Outline: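 Luminescent read-out of luciferin formed by 5 nM human CYP2D6 demethylating 30 uM Luciferin-ME EGE (Km level) over 60 min at room temperature after NADPH regeneration addition. Data normalized to full inhibition by 1.43 uM quinidine.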

[12] = qHTS Assay for Identification of Small Molecule Agonists for Thrombopoietin (TPO) Signaling Pathway (AID 917); further: on the % scale 0 is the no-effect control and ±100 the full control effect
Outline: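 Quantitative HTS for pathway activators: compounds were pin-transferred onto IL-3-starved Ba/F3 cells expressing human TPO receptor, TPO was added at its EC50 (26 pM final), and after 24 hrs at 37 C reporter luciferase was measured.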

[13] = molecular target: Muscarinic acetylcholine receptor M1 (Rattus norvegicus) (UniProt P08482); assay: qHTS Assay for Antagonists of Acetylcholine Muscarinic M1 Receptor: Measurement of IP-One Response (AID 944); further: nearly all actives have a fitted effect of over 75% in size; further: potency means the concentration at half of the fitted maximal effect
Outline: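 IP1 accumulation measured via TR-FRET between d2-IP1 and Eu-cryptate anti-IP1 antibody after carbachol (200 nM, EC80) stimulation for 30 min; rat M1-transfected CHO cells received compound 10 min before agonist.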

[14] = molecular target: Pyruvate kinase (Leishmania mexicana) (UniProt Q27686); assay: qHTS Validation Assay for Inhibitors of Leishmania Mexicana Pyruvate Kinase (AID 945);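 further: 0% = DMSO only neutral control wells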
Outline: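 Compounds are tested as eight-point concentration series. Reactions contain 0.2 nM LmPYK E451W, 0.5 mM PEP, 0.1 mM ADP, 7 mM MgCl2 and 50 mM KCl at pH 7.2, run 1 h at room temperature, then read by PKLight luminescence.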

[15] = molecular target: Pyruvate kinase PKM (Homo sapiens) (UniProt P14618); assay: qHTS Assay for Activators of Human Muscle Pyruvate Kinase (AID 954; active means well fitted curve in the direction sought with a large enough effect, not every such curve was filed as active;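 further: 0% = uninhibited enzyme and -100% = no enzyme or full thiadiazolimine inhibition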)
Outline: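 Compound pinned into substrate mix (0.5 mM PEP, 0.1 mM ADP), then 0.1 nM PKM2 added; 1 h, RT. Stop/detection luciferase reagent added, luminescence read. Normalized to no-inhibition and no-enzyme or reference-inhibitor controls.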

[16] = molecular target: Alpha-galactosidase (Coffea arabica) (UniProt Q42656); assay: Counterscreen for Glucocerebrosidase Inhibitors: qHTS Assay for Coffee Bean alpha-Galactosidase at pH 4.5 (AID 957);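 further: plate controls were enzyme alone for no effect and no enzyme for full effect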
Outline: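 Fluorogenic qHTS at pH 4.5 (citrate buffer with Tween-20): 2 nM enzyme, 80 uM 4-MU-alpha-galactoside substrate, compound titrated 0.7 nM to 77 uM, 20 min room temperature. Glycine/NaOH stop; 4-MU read Ex 365/Em 440; Hill-equation AC50 against no-enzyme and enzyme controls.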

[17] = molecular target: Alpha-galactosidase A (Homo sapiens) (UniProt P06280); assay: Counterscreen for Glucocerebrosidase Inhibitors: qHTS Assay for Human alpha-Galactosidase at pH 4.5 (AID 992); further: 0% is about no effect
Outline: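 Steps: enzyme (2 nM final), then compound across 0.7 nM to 77 uM, then 80 uM fluorogenic galactopyranoside substrate; incubate 20 min at room temperature; quench at pH 10; measure fluorescence at 365/440 nm.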

[18] = molecular target: alpha-glucosidase (Oryza sativa, rice) (UniProt Q653V4); assay: Counterscreen for Glucocerebrosidase Inhibitors: qHTS Assay for Rice alpha-Glucosidase at pH 5.0 (AID 997);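 further: 0% = full activity with enzyme and -100% = basal without enzyme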
Outline: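 Endpoint fluorogenic assay at pH 5.0: compounds (0.7 nM to 77 uM) titrated against 4 nM rice enzyme and 400 uM 4-MU-alpha-glucoside for 20 min at room temperature; NaOH/glycine stop, read ex 365/em 440 nm, Hill-fitted AC50.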

[19] = molecular target: Alpha-galactosidase (Coffea arabica) (UniProt Q42656); assay: Counterscreen for Glucocerebrosidase Inhibitors: qHTS Assay for Coffee Bean alpha-Galactosidase at pH 5.9 (AID 998);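 further: plate controls were uninhibited enzyme for no effect and no-enzyme basal signal for full effect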
Outline: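 Enzyme 2 nM + cpd (0.7 nM–77 uM titration) + 4-MU-alpha-Gal 80 uM, pH 5.9 citrate/Tween-20, RT 20 min, NaOH/glycine stop pH 10, fluor 365/440. Normalized to no-enzyme and full-activity controls; Hill-fit AC50.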

Sequence of Guanine nucleotide-binding protein G(i) subunit alpha-1 (Homo sapiens) (P63096 whole entry, looked up): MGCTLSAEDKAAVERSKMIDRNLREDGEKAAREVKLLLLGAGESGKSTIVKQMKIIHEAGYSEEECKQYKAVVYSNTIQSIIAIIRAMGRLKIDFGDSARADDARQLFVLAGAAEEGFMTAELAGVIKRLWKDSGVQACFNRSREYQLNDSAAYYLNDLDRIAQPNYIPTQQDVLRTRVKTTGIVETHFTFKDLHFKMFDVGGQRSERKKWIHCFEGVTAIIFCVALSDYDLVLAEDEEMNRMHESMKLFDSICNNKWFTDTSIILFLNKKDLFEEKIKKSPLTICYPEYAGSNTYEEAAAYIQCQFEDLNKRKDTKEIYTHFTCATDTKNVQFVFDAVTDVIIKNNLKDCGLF
Sequence of Pyruvate kinase (Leishmania mexicana) (Q27686 2-499 E452W): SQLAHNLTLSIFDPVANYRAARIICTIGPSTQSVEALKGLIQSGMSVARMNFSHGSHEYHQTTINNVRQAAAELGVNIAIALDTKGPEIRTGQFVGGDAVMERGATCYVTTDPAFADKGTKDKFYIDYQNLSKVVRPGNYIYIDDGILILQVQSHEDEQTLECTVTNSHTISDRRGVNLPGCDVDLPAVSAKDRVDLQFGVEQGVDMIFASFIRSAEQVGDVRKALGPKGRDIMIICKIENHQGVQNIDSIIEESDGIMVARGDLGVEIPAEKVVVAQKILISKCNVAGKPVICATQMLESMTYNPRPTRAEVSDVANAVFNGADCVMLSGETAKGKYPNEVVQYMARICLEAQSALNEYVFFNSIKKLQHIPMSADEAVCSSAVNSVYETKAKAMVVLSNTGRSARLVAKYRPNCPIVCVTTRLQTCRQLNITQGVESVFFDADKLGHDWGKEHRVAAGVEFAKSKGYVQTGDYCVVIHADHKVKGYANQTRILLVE
Sequence of Alpha-galactosidase A (Homo sapiens) (P06280 whole entry, looked up): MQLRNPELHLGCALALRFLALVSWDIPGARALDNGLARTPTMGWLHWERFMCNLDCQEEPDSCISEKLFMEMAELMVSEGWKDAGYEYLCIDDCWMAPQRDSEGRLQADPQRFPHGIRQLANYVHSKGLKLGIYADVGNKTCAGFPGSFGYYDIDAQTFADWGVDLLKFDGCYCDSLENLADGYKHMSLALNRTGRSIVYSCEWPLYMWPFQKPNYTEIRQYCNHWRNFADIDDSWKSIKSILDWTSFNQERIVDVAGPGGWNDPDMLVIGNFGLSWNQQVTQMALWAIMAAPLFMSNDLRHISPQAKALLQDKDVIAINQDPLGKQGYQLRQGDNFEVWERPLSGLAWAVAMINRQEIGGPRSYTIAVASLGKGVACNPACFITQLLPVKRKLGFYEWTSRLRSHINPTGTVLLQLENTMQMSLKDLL
Sequence of 3',5'-cyclic-AMP phosphodiesterase 4B (Homo sapiens) (Q07343 whole entry, looked up): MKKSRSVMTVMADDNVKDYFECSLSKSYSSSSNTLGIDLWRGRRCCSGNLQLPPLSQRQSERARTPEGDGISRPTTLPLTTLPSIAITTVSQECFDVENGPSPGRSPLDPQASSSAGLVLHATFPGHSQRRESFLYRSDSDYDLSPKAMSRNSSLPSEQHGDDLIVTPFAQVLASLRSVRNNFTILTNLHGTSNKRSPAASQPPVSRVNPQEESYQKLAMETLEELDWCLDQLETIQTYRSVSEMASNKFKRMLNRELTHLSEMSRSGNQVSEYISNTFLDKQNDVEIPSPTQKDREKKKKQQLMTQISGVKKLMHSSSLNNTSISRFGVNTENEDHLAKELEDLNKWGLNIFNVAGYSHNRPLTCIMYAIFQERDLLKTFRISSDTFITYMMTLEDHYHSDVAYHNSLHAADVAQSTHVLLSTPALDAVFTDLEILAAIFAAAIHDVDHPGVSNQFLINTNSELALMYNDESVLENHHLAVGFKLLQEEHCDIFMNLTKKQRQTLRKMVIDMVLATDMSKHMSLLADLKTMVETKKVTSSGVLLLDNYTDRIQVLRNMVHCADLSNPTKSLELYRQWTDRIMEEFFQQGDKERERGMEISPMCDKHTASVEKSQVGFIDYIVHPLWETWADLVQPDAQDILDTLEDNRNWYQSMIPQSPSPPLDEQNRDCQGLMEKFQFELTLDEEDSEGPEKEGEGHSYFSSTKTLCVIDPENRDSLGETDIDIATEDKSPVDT
Sequence of Cytochrome P450 3A4 (Homo sapiens) (P08684 whole entry, looked up): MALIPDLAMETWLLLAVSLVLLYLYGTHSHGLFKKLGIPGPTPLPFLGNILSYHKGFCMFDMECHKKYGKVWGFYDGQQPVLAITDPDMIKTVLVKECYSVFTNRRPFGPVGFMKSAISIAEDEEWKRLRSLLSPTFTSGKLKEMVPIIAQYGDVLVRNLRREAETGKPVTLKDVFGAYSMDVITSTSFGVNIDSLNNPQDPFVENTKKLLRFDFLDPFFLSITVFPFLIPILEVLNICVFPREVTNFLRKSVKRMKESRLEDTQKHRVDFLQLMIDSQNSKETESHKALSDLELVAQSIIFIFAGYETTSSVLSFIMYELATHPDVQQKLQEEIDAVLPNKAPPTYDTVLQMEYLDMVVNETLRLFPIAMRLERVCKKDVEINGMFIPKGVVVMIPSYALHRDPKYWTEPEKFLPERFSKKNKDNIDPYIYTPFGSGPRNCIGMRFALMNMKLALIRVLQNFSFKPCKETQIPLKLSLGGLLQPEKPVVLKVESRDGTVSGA
Sequence of Pyruvate kinase PKM (Homo sapiens) (P14618 whole entry, looked up): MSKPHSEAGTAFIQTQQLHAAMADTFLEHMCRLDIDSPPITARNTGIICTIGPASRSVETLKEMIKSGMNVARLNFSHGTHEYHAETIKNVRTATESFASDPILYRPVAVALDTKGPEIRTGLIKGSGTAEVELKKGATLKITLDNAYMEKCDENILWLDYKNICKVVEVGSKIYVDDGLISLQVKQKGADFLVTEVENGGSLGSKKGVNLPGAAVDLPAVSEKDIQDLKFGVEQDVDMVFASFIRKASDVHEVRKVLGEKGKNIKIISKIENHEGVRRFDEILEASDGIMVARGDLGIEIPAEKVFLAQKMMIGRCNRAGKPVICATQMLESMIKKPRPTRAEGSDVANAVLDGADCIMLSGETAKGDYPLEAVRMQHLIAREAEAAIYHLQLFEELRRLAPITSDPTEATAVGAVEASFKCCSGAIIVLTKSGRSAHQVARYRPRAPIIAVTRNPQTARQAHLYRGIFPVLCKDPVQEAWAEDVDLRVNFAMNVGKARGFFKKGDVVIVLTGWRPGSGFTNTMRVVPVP
Sequence of Alpha-galactosidase (Coffea arabica) (Q42656 whole entry, looked up): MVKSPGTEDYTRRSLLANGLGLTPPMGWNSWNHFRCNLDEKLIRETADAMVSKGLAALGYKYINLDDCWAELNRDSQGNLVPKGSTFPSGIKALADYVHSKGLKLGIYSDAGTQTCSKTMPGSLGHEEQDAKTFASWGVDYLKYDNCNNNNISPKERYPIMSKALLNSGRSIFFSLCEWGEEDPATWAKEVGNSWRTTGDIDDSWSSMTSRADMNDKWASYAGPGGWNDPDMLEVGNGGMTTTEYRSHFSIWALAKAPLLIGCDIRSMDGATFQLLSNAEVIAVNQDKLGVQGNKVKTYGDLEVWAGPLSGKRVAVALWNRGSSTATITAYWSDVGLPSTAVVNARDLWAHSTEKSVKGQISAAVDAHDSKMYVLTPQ
Sequence of Muscarinic acetylcholine receptor M1 (Rattus norvegicus) (P08482 whole entry, looked up): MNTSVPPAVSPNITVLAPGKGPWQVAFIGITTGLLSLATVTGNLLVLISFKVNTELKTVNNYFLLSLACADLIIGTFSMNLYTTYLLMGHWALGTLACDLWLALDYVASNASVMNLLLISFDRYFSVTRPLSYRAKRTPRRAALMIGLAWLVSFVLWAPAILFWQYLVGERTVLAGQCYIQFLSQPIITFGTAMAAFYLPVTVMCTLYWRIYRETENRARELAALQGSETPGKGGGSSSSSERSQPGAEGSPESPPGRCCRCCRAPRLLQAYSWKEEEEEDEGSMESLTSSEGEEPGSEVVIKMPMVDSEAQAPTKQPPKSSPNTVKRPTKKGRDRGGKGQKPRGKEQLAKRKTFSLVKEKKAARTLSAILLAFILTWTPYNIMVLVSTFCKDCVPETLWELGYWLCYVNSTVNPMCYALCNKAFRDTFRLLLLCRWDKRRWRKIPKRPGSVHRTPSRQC
Sequence of Cytochrome P450 1A2 (Homo sapiens) (P05177 whole entry, looked up): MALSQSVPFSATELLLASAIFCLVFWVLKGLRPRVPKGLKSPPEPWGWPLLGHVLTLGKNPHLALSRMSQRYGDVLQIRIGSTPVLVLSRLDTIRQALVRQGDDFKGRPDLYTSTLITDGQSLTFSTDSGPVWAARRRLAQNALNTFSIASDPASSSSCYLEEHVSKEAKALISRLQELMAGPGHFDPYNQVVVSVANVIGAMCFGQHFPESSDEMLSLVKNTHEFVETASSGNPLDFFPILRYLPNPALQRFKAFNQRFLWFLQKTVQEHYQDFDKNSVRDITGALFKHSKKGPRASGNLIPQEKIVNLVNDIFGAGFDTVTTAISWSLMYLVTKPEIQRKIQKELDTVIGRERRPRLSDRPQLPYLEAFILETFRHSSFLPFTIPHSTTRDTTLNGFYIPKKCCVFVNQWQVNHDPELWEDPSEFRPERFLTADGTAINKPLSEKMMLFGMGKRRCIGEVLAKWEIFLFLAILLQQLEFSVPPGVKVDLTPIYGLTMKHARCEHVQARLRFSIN
Sequence of Cytochrome P450 2D6 (Homo sapiens) (P10635 whole entry, looked up): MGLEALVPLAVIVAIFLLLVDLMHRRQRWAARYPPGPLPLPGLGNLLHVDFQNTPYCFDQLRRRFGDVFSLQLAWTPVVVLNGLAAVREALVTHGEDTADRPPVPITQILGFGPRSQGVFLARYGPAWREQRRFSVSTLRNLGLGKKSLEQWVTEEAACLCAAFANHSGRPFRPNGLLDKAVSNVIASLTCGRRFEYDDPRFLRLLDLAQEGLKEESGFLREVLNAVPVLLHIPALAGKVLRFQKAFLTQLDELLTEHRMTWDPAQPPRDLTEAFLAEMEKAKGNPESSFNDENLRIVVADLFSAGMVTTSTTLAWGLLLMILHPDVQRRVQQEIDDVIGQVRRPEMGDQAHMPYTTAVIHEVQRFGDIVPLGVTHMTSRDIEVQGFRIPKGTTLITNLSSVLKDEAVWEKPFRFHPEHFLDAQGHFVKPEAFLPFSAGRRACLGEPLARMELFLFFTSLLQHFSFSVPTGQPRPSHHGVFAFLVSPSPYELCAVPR

COc1ccc2c(c1)[C@]13CCCC[C@@H]1[C@H](C2)NCC3
active: Potency [11] 6.31 µM
inactive: activity change, negative = inhibition [1] 15.6% [at 38 µM] | Potency [2] | activity change, negative = inhibition [3] 4.42% [at 38 µM] | activity, negative = inhibition [4] -11.2% [at 38 µM] | Potency [5] > 46 µM | Potency [6] > 46 µM | Potency [7] | outcome [8] | outcome [9] | Potency [10] | outcome [12] | Potency [13] | outcome [14] | outcome [15] | outcome [16] | outcome [17] | outcome [18] | outcome [19]

N[C@H](Cn1ccc(=O)[nH]c1=O)C(=O)O
active: Potency [11] 3.98 µM
inactive: activity change, negative = inhibition [1] -6.11% [at 38 µM] | Potency [2] | activity change, negative = inhibition [3] -2.89% [at 38 µM] | activity, negative = inhibition [4] 4.92% [at 38 µM] | Potency [6] > 46 µM | outcome [8] | outcome [9] | outcome [12] | outcome [14] | outcome [15] | outcome [16] | outcome [17] | outcome [18] | outcome [19]

CC(C)N[C@@H](C)Cc1ccc(I)cc1
inactive: activity change, negative = inhibition [1] 17.5% [at 38 µM] | activity change, negative = inhibition [3] -29.8% [at 38 µM] | activity, negative = inhibition [4] -4.05% [at 38 µM] | Potency [5] > 46 µM | Potency [6] > 46 µM | Potency [7] | outcome [8] | outcome [9] | outcome [12] | outcome [14] | outcome [15] | outcome [16] | outcome [17] | outcome [18] | outcome [19]
active: Potency [2] 10 µM | Potency [13] 14.1 µM

C=CCN1CC[C@]23c4c5ccc(O)c4O[C@@H]2/C(=N/NC(=O)c2ccccc2)CC[C@@]3(O)[C@H]1C5
inactive: activity change, negative = inhibition [1] -2.73% [at 38 µM] | Potency [2] | activity change, negative = inhibition [3] -2.19% [at 38 µM] | activity, negative = inhibition [4] -23.6% [at 38 µM] | Potency [6] > 46 µM | Potency [7] | outcome [8] | outcome [9] | Potency [10] | outcome [12] | Potency [13] | outcome [14] | outcome [15] | outcome [16] | outcome [17] | outcome [18] | outcome [19]

C[C@@H](O)CN(CCN(C[C@@H](C)O)C[C@@H](C)O)C[C@@H](C)O.O=[N+]([O-])O.[Cu]
inactive: activity change, negative = inhibition [1] -0.101% | activity change, negative = inhibition [3] -2.32% | activity, negative = inhibition [4] 2.41% | Potency [6] > 9.22 µM | activity change, negative = inhibition [7] -3.67% [at 11.4 µM] | outcome [8] | activity change, positive = activation [10] -36.8% [at 11.4 µM]
active: Potency [2] 5.01 µM

CC(=O)[C@@H]1CC[C@H]2[C@H]3CC[C@H]4C[C@@H](O)CC[C@]4(C)[C@@H]3CC[C@]12C
active: Potency [2] 10 µM
inactive: activity change, negative = inhibition [1] 11.2% [at 38 µM] | activity change, negative = inhibition [3] -10.3% [at 38 µM] | activity, negative = inhibition [4] -25.9% [at 38 µM] | Potency [5] > 46 µM | Potency [6] > 46 µM | Potency [7] | outcome [8] | outcome [9] | Potency [10] | Potency [13] | outcome [14] | outcome [15] | outcome [16] | outcome [17] | outcome [18] | outcome [19]

C[N+]1(C)C2CC(OC(=O)C(CO)c3ccccc3)CC1[C@@H]1O[C@H]21 (stereo partly specified)
active: activity change, negative = inhibition [3] -56.8% [at 38 µM]
inactive: activity change, negative = inhibition [1] -8.85% [at 38 µM] and -6.94% [at 38 µM] | Potency [2] | activity, negative = inhibition [4] 5.12% [at 38 µM] and -2.5% [at 38 µM] | Potency [7] | outcome [9] | Potency [10] | outcome [12] | outcome [14] | outcome [15] | outcome [16] | outcome [17] | outcome [18] | outcome [19]

CCCN1CC[C@@H]2c3cc(O)ccc3CC[C@H]21
active: Potency [13] 14.1 µM
inactive: activity change, negative = inhibition [1] -14.4% [at 38 µM] | Potency [2] | activity change, negative = inhibition [3] -28.7% [at 38 µM] | activity, negative = inhibition [4] -6.76% [at 38 µM] | Potency [5] > 46 µM | Potency [6] > 46 µM | Potency [7] | outcome [8] | outcome [9] | outcome [12] | outcome [14] | outcome [15] | outcome [16] | outcome [17] | outcome [18] | outcome [19]

CC(=O)OCC1=C(C(=O)[O-])N2C(=O)[C@@H](NC(=O)CCC[C@@H](N)C(=O)[O-])[C@@H]2SC1.[Zn+2]
inactive: activity change, negative = inhibition [1] 13.1% [at 38 µM] | Potency [2] | activity change, negative = inhibition [3] 1.01% [at 38 µM] | activity, negative = inhibition [4] -13.9% [at 38 µM] | Potency [5] > 46 µM | Potency [6] > 46 µM | Potency [7] | outcome [8] | outcome [9] | outcome [12] | Potency [13] | outcome [14] | outcome [15] | outcome [16] | outcome [17] | outcome [18] | outcome [19]

From PubChem BioAssay (NCATS)
